# Assay outcomes (PubChem)
# Rows were chosen to be rich in hits. Some 11% of all compounds tested hit in one or more screens of this group.
# PNC inhibitor = perinucleolar compartment assembly inhibition | PC3M PTB-GFP, PNC prevalence imaging, 16 h; stronger effect = lower value | activity change (PNC), negative = inhibition, % at 10 µM | actives 3.1% (n = 140,000) | AID 2417;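 active = readout at or below -70, meaning at least 70% loss of cells showing the perinucleolar compartment, a nuclear body marking cancer cells; inconclusive = readout between -30 and a set limit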
#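 Compounds are pinned in duplicate onto adhered PC3M cells stably expressing GFP-tagged PTB and incubated 16 h at 37 C. Cells are then fixed, nuclei stained with Hoechst, and PNC-positive cells counted.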
# ALDH1A1 block = blocks purified human ALDH1A1 activity; P00352; Purified ALDH1A1, NADH fluorescence, propionaldehyde substrate; Potency, µM (series often up to 75.3 µM), usual class: inhibitors; actives 7.3% (n = 220,000); AID 1030
# JMJD2E inh = inhibitors of human JMJD2E histone demethylase. B2RXH2. JMJD2E catalytic domain, FDH-coupled NADH fluorescence (FDH is formaldehyde dehydrogenase). Potency, µM (highest dose often 57.1 µM), actives largely listed as inhibitors. actives 1.6% (n = 230,000). AID 2147; also: nearly all actives have a fitted effect of over 50% in size
# Target sequence (B2RXH2 1-337 limits assumed): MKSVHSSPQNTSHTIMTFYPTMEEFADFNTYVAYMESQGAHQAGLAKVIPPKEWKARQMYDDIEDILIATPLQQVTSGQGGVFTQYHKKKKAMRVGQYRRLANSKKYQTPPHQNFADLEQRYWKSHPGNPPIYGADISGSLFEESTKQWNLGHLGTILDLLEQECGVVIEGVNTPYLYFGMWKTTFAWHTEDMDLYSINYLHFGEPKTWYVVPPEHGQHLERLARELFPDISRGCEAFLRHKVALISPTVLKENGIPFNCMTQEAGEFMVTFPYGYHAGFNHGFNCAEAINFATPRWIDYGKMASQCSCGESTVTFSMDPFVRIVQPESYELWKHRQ
# HPGD inh = HPGD (human) dehydrogenase inhibition; P15428; Potency, µM, most hits filed as inhibitors; purified HPGD, NADH fluorescence kinetic, PGE2 substrate; actives 4.3% (n = 150,000)
# Target sequence (P15428 whole entry, looked up): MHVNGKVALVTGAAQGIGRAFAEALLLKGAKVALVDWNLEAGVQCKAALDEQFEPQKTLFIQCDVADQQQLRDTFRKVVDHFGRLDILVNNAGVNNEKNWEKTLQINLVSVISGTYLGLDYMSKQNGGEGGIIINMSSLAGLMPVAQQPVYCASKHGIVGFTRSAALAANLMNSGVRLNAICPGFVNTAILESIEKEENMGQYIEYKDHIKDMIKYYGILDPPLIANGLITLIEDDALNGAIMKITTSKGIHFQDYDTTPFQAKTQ
#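 NADH formation kinetics: reaction with 30 uM PGE2 and 1 mM NAD+ (final), 20 nM enzyme, Tris-HCl pH 8 with Tween 20, after 15 min compound preincubation at room temperature. Fluorescence change, last versus first of five reads.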
# Numbers stand for hits; 0 = inactive; ? = inconclusive; - = not tested or not shown; [ ] = another dose, or the depositor's remark. Unless noted, calls follow the shape of the dose curve; as a rule, active = well fitted inhibition curve with a large enough effect (not every such curve was filed as active); inconclusive = small, poorly fitted or top-dose-only effect, or another doubt; inactive = no such curve, though single readings can be large or run the other way.
SMILES,PNC inhibitor,ALDH1A1 block,JMJD2E inh,HPGD inh
Cc1ccc(Cl)c(OCC(=O)NCc2ccco2)c1,?,?,0,0
O=C(O)C1CC(=O)N(CCC23CC4CC(CC(C4)C2)C3)C(=Nc2ccccc2)S1 (stereo not given),-,?,-,0
O=C(OCn1nnc2ccccc2c1=O)C1CCN(S(=O)(=O)c2cccs2)CC1,-100.0,0,0,0
S=c1[nH]nc(-c2ccc3ccccc3n2)n1-c1ccccc1Cl,0,0,0,10µM
Cc1ccc(S(=O)(=O)Oc2ccc(/C=C3/N=C(c4ccccc4)OC3=O)cc2)cc1,0,8.91µM,0,0
COc1ccc(CCNC(=O)c2cc3ccccn3n2)c(OC)c1OC,0,22µM,0,?
CCCCN(CC)CCNC(=O)Cn1cnc2sc(C)c(S(=O)(=O)N3CCOCC3)c2c1=O,-100,0,0,0
COc1ccc(-c2ccc(=N)n(CCCC(=O)O)n2)cc1,-,0,0,0
c1ccc(Nc2nc(N3CCNCC3)nc(N3CCOCC3)n2)cc1,-100,0,0,0
COc1cccc(Cc2n[nH]c(=S)n2Cc2ccco2)c1,-,-,0,-
Cc1ccc(C(=O)NCCSC(C)(C)C)cc1,0,0,0,0
O=C(ON=C1CCN(S(=O)(=O)c2ccccc2)CC1)c1cccc(Cl)c1,-100,0,0,0
NC(=O)CC(NC(=O)Cc1cccc2ccccc12)c1ccc(N2CCN(c3ccc(F)cc3)CC2)c([N+](=O)[O-])c1 (stereo not given),-,-,0,-
O=C(c1ccco1)N1CCN(CCCCOc2cccc3ccccc23)CC1,0,0,?,0
CCN1CCN(C(=S)c2ccc([N+](=O)[O-])cc2)CC1,0,?,0,25.1µM
CCn1c(SCc2ccc(Cl)cc2)nc2nc3c(cc2c1=O)CCCC3,0,13µM,0,0
O=C(CSc1nc2c([nH]c3ccccc32)c(=O)n1-c1ccccc1)N1CCOCC1,?,2.5µM,0,0
CC(NC(=O)CCC(=O)c1ccc(F)cc1)C1CC2CCC1C2 (stereo not given),-,0,0,-
Cn1cnnc1SCCC(=O)Nc1ccc(Cl)cc1,-113,0,0,0
Cc1nnc(SCc2ccc(F)cc2)s1,?,0,0,0
Cc1cc(C)n(-c2nc(Nc3ccccc3)nc(-n3nc(C)cc3C)n2)n1,?,0,0,0
COc1cccc(-c2ccc3ncnc(Nc4ccccc4)c3c2)c1,-,0,-,-
CCOC(=O)CSc1nc2cc(C(=O)NCC3CCCO3)ccc2c(=O)n1Cc1ccco1 (stereo not given),-87.8,?,0,0
CCOC(=O)COc1ccc2ccccc2c1/C=C/[N+](=O)[O-],0,13µM,0,3.5µM
O=C(c1cccs1)N1CCN=C1SCc1ccccc1F,-,0,0,-
SMILES,PNC inhibitor,ALDH1A1 block,JMJD2E inh,HPGD inh
N#CCSc1nc2c(cc1C#N)CCCC2,0,0,?,0
CC(C)CCOc1ncnc2c1sc1nc3c(cc12)CSC(C)(C)C3,0,1.12µM,0,?
COc1ccccc1/C=C/CN1CCCC(CCC(=O)NCc2ccccc2F)C1 (stereo not given),-,?,0,-
N#CC1=C(N)NC(SCC(=O)Nc2ccc(Br)cc2)=C(C#N)C12CCCCC2,0,28.2µM,0,0
O=c1cc(Nc2ccc3c(c2)OCCO3)[nH]c(=O)n1C1CCCCC1,0,1µM,0,0
CCOc1ccc(C(=O)NC(=S)NCc2cccnc2)cc1[N+](=O)[O-],0,?,0,0
CCOC(=O)c1c(C)oc2c1c(C=NCc1ccccn1)c(O)c1ccccc12,0,?,4µM,0
Cc1ccc(-c2nc(NCc3ccc(F)cc3)n(S(C)(=O)=O)n2)cc1,-,0,0,-
O=C(CN1CCC(NC(=O)c2ccccc2F)CC1)Nc1ccc2c(c1)OCCO2,-,13µM,0,-
CN1CCC(CNC(=O)c2ccc(Cc3nc4ccccc4[nH]3)cc2)CC1,-,0,-,0
COc1ccc(OCCCC(=O)Nc2ccc3c(c2)OCCO3)cc1,0,22µM,0,0
COC(=O)c1cccc(Oc2nc3c(c(=O)n(C)c(=O)n3C)n2C(C)C)c1,-97.1,0,?,0
COc1cc(C(=O)Sc2ccc(C)cc2)cc(OC)c1OC,?,?,0,0
COc1cccc(C(=O)CN2C(=O)C(C)(C)Oc3ccc(C(=O)N4CCCCCC4)cc32)c1,0,?,0,2.24µM
Cc1cccc(-c2ncc(CN3CCCC(CO)(Cc4ccccc4C)C3)cn2)c1 (stereo not given),-,0,0,-
CC1(C)CC(=O)c2c(oc3cc4c(cc23)OCO4)C1,-,7.9µM,0,2.5µM
O=C(Nc1ccc2ccccc2c1)[C@H]1C[C@@H]1[C@H](NP(=O)(c1ccccc1)c1ccccc1)c1ccccc1,-,0,0,0
FC(F)(F)c1nc(SCc2ccc(Cl)cc2)n[nH]1,-,0[13.5 µM],-,0
CC1CCN(S(=O)(=O)c2ccc(N/N=C(/C#N)C(N)=O)cc2)CC1,0,0,0,0
C=CCN1C(=O)C(CC(=O)Nc2ccc(OCCC)cc2)N(CCCN2CCN(Cc3ccccc3)CC2)C1=S (stereo not given),-,?,0,-
CO[C@@]1(NC(=O)Cc2cccs2)C(=O)N2C(C(=O)O)=C(COC(N)=O)CSC21 (stereo not given in full),-,0,0,0
C=CCSc1nnc(NC(=O)c2cccc(S(=O)(=O)N3CCOCC3)c2)s1,0,?,0,3.5µM
N#CC(Nc1ccccc1)c1ccccc1OCc1ccccc1 (stereo not given),0,17.8µM,0,0
O=C(COc1ccc(Cl)cc1)N1CCCC1,0,0,0,0
Cc1onc(-c2c(Cl)cccc2Cl)c1C(=O)N[C@H]1C(=O)N2[C@H]1SC(C)(C)[C@H]2C(=O)O,-,0,0,10µM
SMILES,PNC inhibitor,ALDH1A1 block,JMJD2E inh,HPGD inh
COC(=O)C1=C(C)N(Cc2ccco2)C(=O)/C1=C\c1ccc([N+](=O)[O-])cc1,-,15µM,?,-
N#Cc1c(-c2ccc(Cl)cc2)ccn2nc(C3CCCCC3)nc12,?,?,0,0
O=C(CCn1nnc2ccccc21)Nc1nnc(COc2ccccc2F)s1,0,0,0,0
O=C(COc1cccnc1[N+](=O)[O-])N1N=C(c2ccc(Cl)cc2)CC1c1ccco1 (stereo not given),-,13µM,0,-
CN(C)c1ccc(/C=C(/NC(=O)c2ccccc2)C(=O)N/N=C/c2ccc([N+](=O)[O-])c(O)c2)cc1,0,3.98µM,0,15.8µM
COc1ccc(C2NC(=O)c3sc4nc(C)c(C(C)=O)c(-c5ccc(Cl)cc5)c4c3N2)cc1 (stereo not given),0,?,?,?
COC(=O)COc1ccc(NC(=O)C2CCCO2)cc1 (stereo not given),0,?,0,16µM
COc1ccc(C(=O)NNC(=O)CCn2nnc(-c3ccc(C)cc3)n2)cc1OC,-,?,0,-
O=C(CN1CCc2ccccc21)NCc1ccc2c(c1)OCO2,0,?,0,0
Cc1ccc(Nc2nc(C3CC3)cs2)cc1,-119,?,0,0
O=C(c1ccc(Cl)cc1)C1CCN(C(=O)C2CC2)CC1,0,0,0,0
CCOCCCNC(=O)C(NC(=O)Cc1cccs1)c1ccc(Cl)cc1 (stereo not given),-,0,0,-
O=Cc1cnc(N2CCCCC2)s1,-,3.5µM,0,-
